Holding throughout (settings): mRNA level, 48 h; actives raise or lower the signal
Read-out in assay [1]: Cytochrome P450 7A1 (Homo sapiens) (UniProt P22680)
The assay can be described thus: LTEA_HepaRG_CYP7A1: Life Technologies and Expression Analysis (LTEA) Assay for Cytochrome P450 7A1 (CYP7A1) using HepaRG (AID 2283496). Summed up: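 Using 0.5% DMSO as vehicle and baseline, chemicals were tested in duplicate over an 8-point range from 100 uM on HepaRG cells for 48 h; qRT-PCR signals were normalised to ACTB, GAPDH and POLR2A.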

Read-out in assay [2]: Glutathione S-Transferase (GSTA2), GSTA2 (gene 2939)
As to the kind of experiment: LTEA_HepaRG_GSTA2: Life Technologies and Expression Analysis (LTEA) Assay for Glutathione S-Transferase (GSTA2) using HepaRG (AID 2283497). The method in brief:
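qRT-PCR readout of GSTA2 transcript, normalized to three housekeeping genes, fitted bidirectionally against 0.5% DMSO baseline. Differentiated HepaRG cells received compound for 48 h at 8 concentrations (top 100 uM, half-log steps).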

Read-out in assay [3]: Glutamate-cysteine ligase catalytic (GCLC), GCLC (gene 2729)
The assay can be described thus: LTEA_HepaRG_GCLC: Life Technologies and Expression Analysis (LTEA) Assay for Glutamate-cysteine ligase catalytic (GCLC) using HepaRG (AID 2283498). Summed up: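 HepaRG, 48 h exposure, 8-pt half-log series from 100 uM, 0.5% DMSO vehicle; TaqMan qRT-PCR for GCLC mRNA, housekeeping-normalized; bidirectional curve fit vs DMSO baseline.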

Read-out in assay [4]: growth arrest and DNA damage 45 (GADD45G), GADD45G (gene 10912)
As to the kind of experiment: LTEA_HepaRG_GADD45G: Life Technologies and Expression Analysis (LTEA) Assay for growth arrest and DNA damage 45 (GADD45G) using HepaRG (AID 2283499). The method in brief: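 Human hepatic HepaRG line treated 48 h with chemicals (eight concentrations, half-log steps from 100 uM); transcript induction or repression of GADD45G scored by qRT-PCR versus DMSO vehicle.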

Read-out in assay [5]: Glutamate-cysteine ligase regulatory (GCLM), GCLM (gene 2730)
As to the kind of experiment: LTEA_HepaRG_GCLM: Life Technologies and Expression Analysis (LTEA) Assay for Glutamate-cysteine ligase regulatory (GCLM) using HepaRG (AID 2283500). The method in brief: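 In this multiplexed HepaRG gene-expression assay, GCLM mRNA change after 48 h treatment (8 concentrations, max 100 uM) was scored against DMSO by bidirectional curve fitting.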

Read-out in assay [6]: Glutathione S-transferase M3 (GSTM3), GSTM3 (gene 2947)
The assay can be described thus: LTEA_HepaRG_GSTM3: Life Technologies and Expression Analysis (LTEA) Assay for Glutathione S-transferase M3 (GSTM3) using HepaRG (AID 2283501). The method in brief:
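Changes in GSTM3 expression, an oxidative-stress marker, were scored by bidirectional curve fitting against 0.5% DMSO vehicle. Human HepaRG cultures received chemicals for 48 h in duplicate, highest concentration 100 uM with half-log dilutions.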

Read-out in assay [7]: Heat shock 70 kDa protein 1 (HSPA1A), gene 3303
The assay can be described thus: LTEA_HepaRG_HSPA1A: Life Technologies and Expression Analysis (LTEA) Assay for Heat shock 70 kDa protein 1 (HSPA1A) using HepaRG (AID 2283502). Summed up:
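An oxidative-stress marker readout: HepaRG cells treated 48 h in duplicate with an eight-point series (highest 100 uM) had HSPA1A mRNA quantified by TaqMan qRT-PCR. Activity was fitted in both directions using 0.5% DMSO as baseline.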

Read-out in assay [8]: Hypoxia-inducible factor 1-alpha (Homo sapiens) (UniProt Q16665)
The assay can be described thus: LTEA_HepaRG_HIF1A: Life Technologies and Expression Analysis (LTEA) Assay for Hypoxia-inducible factor 1 (HIF1A) Trancription factor using HepaRG (AID 2283503).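 Further: HIF1A transcript by TaqMan qRT-PCR normalized to ACTB GAPDH and POLR2A.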 The method in brief:
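Gain- or loss-of-signal HIF1A mRNA changes are fitted against a DMSO baseline. HepaRG cultures receive eight concentrations, highest 100 uM, for 48 h in serum-free induction medium with 0.5% DMSO.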

Read-out in assay [9]: 3-Hydroxy-3-Methylglutaryl-CoA Synthase 2 (HMGCS2), HMGCS2 (gene 3158)
The assay can be described thus: LTEA_HepaRG_HMGCS2: Life Technologies and Expression Analysis (LTEA) Assay for 3-Hydroxy-3-Methylglutaryl-CoA Synthase 2 (HMGCS2) using HepaRG (AID 2283504). Summed up: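 Expression of HMGCS2 in human HepaRG liver cells is measured by qRT-PCR 48 h after dosing (highest 100 uM, half-log series, 0.5% DMSO). Values come from bidirectional concentration-response fitting with DMSO as baseline.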

Read-out in another assay: HGF (gene 3082)
The assay can be described thus: LTEA_HepaRG_HGF: Life Technologies and Expression Analysis (LTEA) Assay for Hepatocyte Growth Facto (HGF) using HepaRG (AID 2283505). Summed up:
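Gain or loss of HGF mRNA in human HepaRG liver cells after 48 h chemical exposure; eight concentrations up to 100 uM with 0.5% DMSO vehicle, quantified by TaqMan qRT-PCR.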

Usually AC50 stands for the midpoint of the concentration-response curve, whichever way the signal moves.

Active and inactive are the calls of the source. How the source made its calls: active means hit-call score of the fitted dose curve at least 0.9, where 1 is the maximum; inactive means score below 0.9.

Hypoxia-inducible factor 1-alpha (Homo sapiens), sequence (Q16665 whole entry, looked up): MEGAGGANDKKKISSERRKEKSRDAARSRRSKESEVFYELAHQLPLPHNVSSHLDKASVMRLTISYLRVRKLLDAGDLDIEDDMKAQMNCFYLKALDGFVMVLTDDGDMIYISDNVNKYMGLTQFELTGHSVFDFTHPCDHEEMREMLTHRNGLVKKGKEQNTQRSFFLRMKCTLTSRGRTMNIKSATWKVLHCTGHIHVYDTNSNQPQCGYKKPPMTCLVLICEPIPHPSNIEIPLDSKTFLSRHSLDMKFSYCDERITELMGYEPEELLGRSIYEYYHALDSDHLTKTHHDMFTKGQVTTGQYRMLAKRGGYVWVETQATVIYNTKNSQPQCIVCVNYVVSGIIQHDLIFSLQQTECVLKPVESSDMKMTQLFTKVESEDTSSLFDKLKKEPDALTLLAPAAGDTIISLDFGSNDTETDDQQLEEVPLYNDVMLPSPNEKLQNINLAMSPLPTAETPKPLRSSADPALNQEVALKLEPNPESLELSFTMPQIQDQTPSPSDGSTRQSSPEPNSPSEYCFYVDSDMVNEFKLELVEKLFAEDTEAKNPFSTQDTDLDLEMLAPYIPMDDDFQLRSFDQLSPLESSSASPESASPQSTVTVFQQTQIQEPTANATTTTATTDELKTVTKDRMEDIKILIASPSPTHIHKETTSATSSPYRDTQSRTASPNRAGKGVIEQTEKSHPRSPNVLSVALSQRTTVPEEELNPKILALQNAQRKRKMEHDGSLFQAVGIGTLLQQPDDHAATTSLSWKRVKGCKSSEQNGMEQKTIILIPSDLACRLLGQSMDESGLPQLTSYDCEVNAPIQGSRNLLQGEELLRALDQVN

For `Cc1cc(F)ccc1-c1cc(N2CC[C@@H](O)[C@H]2CO)ncc1N(C)C(=O)C(C)(C)c1cc(C(F)(F)F)cc(C(F)(F)F)c1`, the AC50 was 20 µM (active) in [1]; 10.4 µM (active) in assay [2]; 75.4 µM (active) in assay [3]; 20.1 µM (active) in [4]; 46.7 µM (active) in [5]; 70.1 µM (active) in assay [7]. For the same molecule, the AC50 in assay [8] is 74.6 µM (active); in assay [9], 19.7 µM (active). For the same molecule, the molecule was classed as inactive (in assay [6]; in the assay with HGF (gene 3082)).

Regarding `O=C(O)Cc1cc(I)c(Oc2ccc(O)c(I)c2)c(I)c1`, the AC50 was 56.8 µM (active) in assay [1]; 84.7 µM (active) in [2]; 70.3 µM (active) in [4]; 79 µM (active) in assay [5]; 79.7 µM (active) in assay [7]; 77.1 µM (active) in [9]. Moreover, the AC50 with HGF (gene 3082) is 66.8 µM (active). For the same molecule, the result in assay [3] and in [6] was inactive.

Consider `CN1C(=O)CC[C@H]1c1cccnc1`, for which the molecule was called inactive in assay [1], in assay [2], in assay [3], in assay [4], in assay [5] and in [6]. Besides, the result (in [7]; in assay [9]; with HGF (gene 3082)) was inactive.

Regarding `CC1(C)NC(=O)N(c2ccc([N+](=O)[O-])c(C(F)(F)F)c2)C1=O`, the half-maximal activity concentration (AC50) in assay [1] is 90.1 µM (active); in [2], 78.4 µM (active); in assay [3], 83.4 µM (active); in [4] it was 77.4 µM (active); in assay [5], 70.9 µM (active); in [9] it was 76.6 µM (active). The call (in [6]; in assay [7]; in the assay with HGF (gene 3082)) was inactive.

With `CCCCCCCCCC(=O)O`, the call in assay [1], in assay [2], in assay [3], in [4], in [5] and in assay [6] was inactive. Also, the result (in assay [7]; in assay [8]; in [9]; in the assay with HGF (gene 3082)) was inactive.

As for `CC(C)(C)c1cc(/C=C2\SC(N)=NC2=O)cc(C(C)(C)C)c1O`, the AC50 in [1] is 25.2 µM (active); in [2], 91.4 µM (active); in assay [3] it was 14.5 µM (active); in [4], 21.5 µM (active); in assay [8], 68.8 µM (active); in [9] it was 50 µM (active). The AC50 with HGF (gene 3082) is 24.5 µM (active). Moreover, the molecule was classed as inactive in assay [5], in [6] and in assay [7].

In the case of `O=C(O)Cn1c(=O)n(Cc2ccc(Br)cc2F)c(=O)c2ccc(Cl)cc21`, the outcome in assay [1], in [2], in assay [3], in [4], in assay [5] and in assay [6] was inactive. Further, the molecule was called inactive (in [7]; in [8]; in assay [9]; with HGF (gene 3082)).

On to `Cc1c2ccccc2c(C)c2c1ccc1ccccc12`, for which the AC50 was 65.9 µM (active) in assay [1]; 39.4 µM (active) in [2]; 50 µM (active) in [5]; 90.9 µM (active) in assay [8]; 52.5 µM (active) in assay [9]; 63.3 µM (active) with HGF (gene 3082). Also, the molecule was called inactive in [3], in assay [4] and in [6].

Consider `C[C@]12CC[C@@H]3c4ccc(O)cc4CC[C@H]3[C@@H]1CC[C@H]2O`, for which the molecule was called inactive in assay [1], in [2], in assay [3], in assay [4], in [5] and in [6]. The molecule was classed as inactive with HGF (gene 3082). Also, the figures for the AC50 in assay [7] and in assay [9] were 12.5 µM (active) and 82.2 µM (active), respectively.

As for `C[C@]12CC[C@@H]3c4ccc(O)cc4CC[C@H]3[C@@H]1CCC2=O`, the molecule was called inactive in assay [2], in assay [3], in assay [4], in assay [5], in [6] and in [8]. In the assay with HGF (gene 3082), the molecule was classed as inactive. In addition, the AC50 in assay [7] was 33.2 µM (active); in [9], 72.7 µM (active).

As to `CCN(Cc1cccnc1)C(=O)c1cccc(Cl)c1[C@]1(C)C(=O)N(Cc2ccc(OC)cc2OC)c2ccc(Cl)cc21`, the AC50 in assay [1] is 22.3 µM (active); in [2] it was 25.8 µM (active); in assay [3] it was 22.4 µM (active); in assay [5], 20.1 µM (active); in [7], 6.92 µM (active); in [9], 21.8 µM (active). In addition, the AC50 with HGF (gene 3082) is 21.9 µM (active). Also, the result in assay [4], in [6] and in assay [8] was inactive.

For `CCOC(=O)O[C@H](C)OC(=O)c1ccc2c(c1)cc(C(=O)NC1CCN(C(C)C)CC1)n2Cc1cc(-c2ccc(Cl)s2)on1`, the call in assay [1], in assay [2], in assay [3], in assay [4], in assay [5] and in [6] was inactive. The outcome (in assay [7]; in assay [8]; in [9]; in the assay with HGF (gene 3082)) was inactive.

Consider `CC[C@H](NC(=O)c1cc(F)ccc1NS(=O)(=O)c1cccc2cccnc12)c1ccccc1`, for which the AC50 was 33.8 µM (active) in assay [1]; 80 µM (active) in assay [2]; 47.8 µM (active) in [3]; 12.2 µM (active) in assay [7]; 37.6 µM (active) in assay [9]. Besides, the molecule was classed as inactive (in assay [4]; in [5]; in [6]; in assay [8]; in the assay with HGF (gene 3082)).

As for `CC/C(=C(/CC)c1ccc(O)cc1)c1ccc(O)cc1`, the half-maximal activity concentration (AC50) in [1] was 84.8 µM (active); in [3] it was 78.7 µM (active); in assay [4], 71.7 µM (active); in assay [7], 75.8 µM (active); in [8], 85.7 µM (active); with HGF (gene 3082), 23.6 µM (active). Besides, the outcome in [2], in assay [5], in assay [6] and in assay [9] was inactive.

As for `CCO[Si](CCCNC(N)=O)(OCC)OCC`, the molecule was classed as inactive in assay [1], in [2], in assay [3], in [4], in assay [5] and in assay [6]. For the same molecule, the call (in assay [7]; in assay [8]; in assay [9]; in the assay with HGF (gene 3082)) was inactive.

For `O=c1c(-c2ccc(O)cc2)coc2cc(O)cc(O)c12`, the outcome in assay [1], in assay [2], in assay [3], in assay [4], in assay [5] and in assay [6] was inactive. In addition, the molecule was called inactive (in [7]; in [8]; in assay [9]; in the assay with HGF (gene 3082)).

In the case of `CC1=CC(=O)/C(=C(/C)O)C(=O)O1`, the molecule was classed as inactive in [1], in assay [2], in [3], in assay [4], in assay [5] and in assay [6]. The molecule was called inactive (in assay [7]; in [8]; in assay [9]; in the assay with HGF (gene 3082)).

For `CC(=O)N1CCN(c2ccc(OC[C@H]3CO[C@](Cn4ccnc4)(c4ccc(Cl)cc4Cl)O3)cc2)CC1`, the AC50 is 12.9 µM (active) in [1]; 11.3 µM (active) in [2]; 65.5 µM (active) in assay [3]; 88.7 µM (active) in assay [5]; 22.7 µM (active) in assay [6]; 79.5 µM (active) in assay [7]. Besides, the concentration at half-maximal activity (AC50) in [9] is 12.4 µM (active). Besides, the result in assay [4] was inactive.

On to `Clc1ccccc1C(c1ccccc1)(c1ccccc1)n1ccnc1`, for which the AC50 in assay [1] is 28.5 µM (active); in [2], 50 µM (active); in [3] it was 63 µM (active); in assay [4], 28 µM (active); in assay [5], 24.2 µM (active); in assay [9], 24.3 µM (active). Besides, the AC50 with HGF (gene 3082) was 26.7 µM (active). Further, the molecule was called inactive in assay [6] and in assay [7].

For `Cc1cn([C@H]2C[C@H](N=[N+]=[N-])[C@@H](CO)O2)c(=O)[nH]c1=O`, the call in assay [1], in [2], in [3], in assay [4], in assay [5] and in assay [6] was inactive. The molecule was called inactive (in assay [7]; in assay [9]; with HGF (gene 3082)).

For the origin of these results see PubChem BioAssay (EPA / NIEHS).
